Screening results (PubChem BioAssay)
DENV2 CPE – inhibitors of DENV2 cytopathic effect; 350,000 compounds, 1.7% hits; CPE inhibition, % at 9.99 µM; AID 651640; DENV2-infected cells, cytopathic effect rescue, plate reader; in the data active means CPE inhibition above about 20%, passing the limit was not always enough; tested in BHK-21 cells;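 further: 0% = median of neutral control wells and 100% = median of positive control wells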
FGF22 binding – FGF22 (human) thermal shift binding; Q9HCT0; AID 651658; activity (Tm shift, normalised), % at 9.99 µM; 340,000 compounds, 1.5% hits; recombinant FGF22 thermal shift, SYPRO orange fluorescence; percent of sucrose octasulfate shift, DMSO zero;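 active means mean Tm shift, scaled 0 neutral to 100 positive control, at about 1.3% or above, every replicate too, limit read from the data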
Target sequence (Q9HCT0 whole entry, looked up): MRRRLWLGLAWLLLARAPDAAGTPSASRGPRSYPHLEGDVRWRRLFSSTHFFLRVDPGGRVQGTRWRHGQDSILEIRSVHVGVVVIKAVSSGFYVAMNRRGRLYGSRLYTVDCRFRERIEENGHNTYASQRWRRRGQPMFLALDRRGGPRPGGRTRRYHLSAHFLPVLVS
ERAP1 HTS inh – inhibitors of human ERAP1 aminopeptidase. recombinant ERAP1, Leu-AMC fluorescence, 60 min. inhibition, % at 10.7 µM. 340,000 compounds, 0.15% hits. AID 652197;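 active means mean replicate inhibition of at least 30%, or all replicates individually reaching that 30% level; inactive means mean below 30% and not every replicate reaching it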;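 further: 0% = neutral control wells and 100% = L-leucinethiol positive control wells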
RAD52 anneal inh – blocks human RAD52 DNA annealing; P43351; recombinant RAD52 DNA annealing, FRET fluorescence; inhibition, % at 18.7 µM; 360,000 compounds, 0.46% hits; AID 651710;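 active means every replicate showing at least 50% inhibition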
AF4-AF9 inh – inhibitors of human MLL-AF4/AF9 interaction | inhibition, % at 10 µM | AlphaScreen, biotin-AF4 peptide binding to FLAG-AF9 | P42568 | 350,000 compounds, 0.47% hits;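 active means every replicate reaching a set inhibition limit, whatever the replicate mean, cut at about 25% in these data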;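 further: 0% = plate neutral control median and 100% = total signal loss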
* hit, by the source's call; ? = inconclusive; · = no result shown; ! = not active in a repeat. Rows were chosen to be rich in hits. Some 4% of all compounds tested hit in one or more screens of this group.

SMILES	DENV2 CPE	FGF22 binding	ERAP1 HTS inh	RAD52 anneal inh	AF4-AF9 inh
O=C(c1ccccc1F)N1C[C@@H]2O[C@H](CNS(=O)(=O)c3ccccc3)CC[C@@H]21	61*	·	3	59*	-4
COc1cc(N2CCCC2)ccc1C=O	2	44*	5	-5	-2
CCc1nc2nc(C)c(NS(=O)(=O)c3ccc(Br)s3)c(=O)n2[nH]1	44*	0	3	1	-9
CC(OC(=O)/C=C/c1cccc(Cl)c1)C(=O)NC1CCCCC1C (stereo not given)	91*	-1	-1	-9	-3
Cc1ccc(SCc2nc(N)nc(Nc3ccccc3C)n2)c(C)c1	3	43*	-2	-8	4
CN(C)CCCNC(=O)C[C@@H]1CC[C@H]2[C@@H](COC[C@@H](O)CN2CC2CCCCC2)O1	7	·	-1	10	-1
O=C(C1CC1)N1CC[C@H]2[C@H](CO)Nc3ccc(-c4cccc(F)c4)cc3[C@H]21	32*	0	1	10	-3
C/C(=N\NC(=O)COc1ccc(C)cc1Br)c1cc([N+](=O)[O-])cs1	-4	43*	0	-8	-2
Cc1ccccc1-c1ccc([C@H]2[C@H](CO)N3C(=O)CN(C(=O)c4ccc(F)cc4)C[C@@H]23)cc1	6	·	-2	-2	-4
COCC(=O)Nc1ccc2c(c1)OC[C@H](C)N(Cc1cc(F)ccc1F)C[C@H](C)[C@@H](OC)CN(C)C2=O	-8	0	-2	-4	1
COc1ccc(-c2cn(C[C@@H](Cc3ccccc3)NC(=O)Nc3ccccc3)nn2)cc1OC	-3	0	2	10	-1
Cc1cccc(Cc2cnc(N3C(=N)SC(C)C3=O)s2)c1 (stereo not given)	?	0	-2	-14	-1
Cc1cs/c(=N\N=C2CCCCC2)n1Cc1ccco1	-6	42	0	-68	11
CC(=O)Nc1cccc(C(=O)/C=C/c2ccc(F)cc2)c1	·	0	-1	-1	4
O=C(O)C[C@H]1C[C@@H]2c3cc(NC(=O)c4ccc5c(c4)OCO5)ccc3O[C@@H]2[C@H](CO)O1	3	0	-3	-1	-2
C#C[C@]1(O)CCC2C3CCC4=CC(=O)CC[C@@H]4C3CC[C@@]21C (stereo not given in full)	7	0	-1	-4	-2
O=C(C1CCCC1)N1CC[C@@H]2[C@H](CO)Nc3ccc(C4=CCCCC4)cc3[C@@H]21	-4	·	-3	21	34*
C[C@@H]1CN([C@@H](C)CO)C(=O)c2cc(NS(=O)(=O)c3cccs3)ccc2O[C@@H]1CN(C)CC1CC1	-5	0	2	12	2
O=C(C[C@@H]1C=C[C@H](NS(=O)(=O)c2ccc(F)cc2)[C@@H](CO)O1)NCCc1ccncc1	?	0	3	-7	0
O=C(Cc1ccccn1)N1CC(=O)N2[C@H](CO)[C@@H](c3ccc(C#CC4CCCCC4)cc3)[C@@H]2C1	26*	·	1	-5	8
CCc1cccc(NC(=O)c2cc(S(=O)(=O)N3CCCCC3)ccc2N2CCOCC2)c1	6	43*	1	-5	-4
Cc1noc(C)c1NC(=O)Nc1ccc2c(c1)C(=O)N([C@@H](C)CO)C[C@@H](C)[C@@H](CN(C)C(=O)Nc1ccccc1)OCCCC[C@H](C)O2	0	0	-1	8	-2
O=C(C[C@H]1CC[C@@H](NC(=O)CC2CC2)[C@@H](CO)O1)NCc1ccc(-c2ccccc2)cc1	48*	0	-2	3	-1
C[C@H](CO)N1C[C@H](C)[C@H](CN(C)Cc2ccncc2)Oc2cc(C3=CCCC3)ccc2S1(=O)=O	36*	0	0	-12	-1
CNC(=O)CSc1nnc(-c2ccc3c(c2)OCO3)n1C	10	43*	1	-14	-1
